Results filed as inconclusive are left out. A call without a number means that no potency is given here. The source made the active and inactive calls. The call rests on the fitted dose curve; in most records, active means well fitted inhibition curve with a large enough effect; inconclusive means small, poorly fitted or top-dose-only effect; inactive means flat fitted curve, though single readings scatter.
Tests used:
Experiment in all cases: qHTS profiling for inhibitors of Plasmodium falciparum proliferation (AID 504749); further: nearly all actives have a fitted effect of over 60% in size
Settings in all cases: P. falciparum in erythrocytes, SYBR Green DNA, 72 h; series mostly up to 28.7 µM
[1] = system: 7G8
Method in brief: (§1)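 Three-day growth assay of blood-stage parasites in erythrocytes (0.3% parasitemia, 2.5% hematocrit) at 37 C, 5% CO2, quantified by SYBR Green DNA staining after overnight detergent lysis.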

[2] = system: AA1029
Method in brief: as §1

[3] = system: ATS95
Method in brief: as §1

[4] = system: CP194
Method in brief: as §1

[5] = system: CP201
Method in brief: as §1

[6] = system: CP215
Method in brief: as §1

[7] = system: CP217
Method in brief: as §1

[8] = system: CP260
Method in brief: as §1

[9] = system: CP266
Method in brief: as §1

[10] = system: CP291
Method in brief: as §1

[11] = system: CP297
Method in brief: as §1

[12] = system: DIV14
Method in brief: as §1

[13] = system: GB4
Method in brief: as §1

[14] = system: ICS
Method in brief: as §1

[15] = system: P93_24
Method in brief: as §1

[16] = system: P94_40
Method in brief: as §1

[17] = system: PC15
Method in brief: as §1

[18] = system: SC27B
Method in brief: as §1

[19] = system: TAB165
Method in brief: as §1

[20] = system: TAB113
Method in brief: as §1
Potency means the concentration at half of the fitted maximal effect.

Compound	Potency [1]	Potency [2]	Potency [3]	Potency [4]	Potency [5]	Potency [6]	Potency [7]	Potency [8]	Potency [9]	Potency [10]	Potency [11]	Potency [12]	Potency [13]	Potency [14]	Potency [15]	Potency [16]	Potency [17]	Potency [18]	Potency [19]	Potency [20]
OCCOC[C@H]1O[C@H](OCCO)[C@H](OCCO)[C@@H](OCCO)[C@@H]1OCCO (tested in a mixture with another compound)	inactive	inactive	inactive	inactive	inactive	inactive	inactive	inactive	inactive	inactive	inactive	inactive	inactive	inactive	inactive	inactive	inactive	inactive	inactive	
C#C[C@@]1(O)CC[C@@H]2[C@H]3CCC4=C/C(=N\O)CC[C@H]4[C@@H]3CC[C@]21CC		inactive	inactive		inactive	inactive	inactive	inactive	inactive	inactive	inactive	inactive			inactive	inactive	inactive	inactive	inactive	inactive
COc1cc2c(cc1O)CCN[C@@]21CS[C@H]2c3c(OC(C)=O)c(C)c4c(c3C(COC1=O)N1C2C2c3c(cc(C)c(OC)c3O)CC([C@@H]1O)N2C)OCO4 (stereo not given in full)	0.3 nM (active)	0.9 nM (active)	0.9 nM (active)	1.3 nM (active)	1.3 nM (active)	0.5 nM (active)	3.2 nM (active)	0.9 nM (active)	1.5 nM (active)	0.4 nM (active)	0.5 nM (active)	0.4 nM (active)	0.2 nM (active)	0.9 nM (active)	0.9 nM (active)	0.9 nM (active)	1.1 nM (active)	0.8 nM (active)	1 nM (active)	0.9 nM (active)
Nc1ncn(C2C[C@H](O)[C@@H](CO)O2)c(=O)n1 (stereo not given in full)	inactive	inactive	inactive	inactive	inactive		inactive	inactive		inactive		inactive	inactive	inactive	inactive	inactive	inactive	inactive	inactive	inactive
C=C[C@H]1CN2CCC1C[C@H]2[C@H](O)c1ccnc2ccc(OC)cc12 (stereo not given in full)	224 nM (active)	891 nM (active)	794 nM (active)	1070 nM (active)	2130 nM (active)	1200 nM (active)	2820 nM (active)	708 nM (active)	1900 nM (active)	1200 nM (active)	1690 nM (active)	757 nM (active)	301 nM (active)	282 nM (active)	1000 nM (active)	1000 nM (active)	447 nM (active)	1000 nM (active)	1120 nM (active)	708 nM (active)
CCN(CC)C(=O)[C@@]1(c2ccccc2)C[C@@H]1CN		inactive	inactive	inactive	inactive	inactive	inactive	inactive	inactive	inactive	inactive		inactive	inactive	inactive	inactive	inactive	inactive	inactive	inactive
CC1=C[C@@H](O)CC(C)(C)[C@@H]1/C=C/C(C)=C/C=C/C(C)=C/C=C/C=C(C)/C=C/C=C(C)/C=C/C1=C(C)C[C@H](O)CC1(C)C	10000 nM (active)			inactive	inactive				inactive	inactive		12000 nM (active)		5010 nM (active)						
CO/N=C(/C(=O)N[C@@H]1C(=O)N2C(C(=O)O)=C(CSc3nc(C)c(CC(=O)O)s3)CS[C@H]12)c1csc(N)n1	inactive	inactive	inactive	inactive	inactive	inactive	inactive	inactive	inactive	inactive	inactive	inactive	inactive	inactive	inactive	inactive	inactive	inactive	inactive	inactive
CC1=C(C/C=C(\C)CCCC(C)CCCC(C)CCCC(C)C)C(=O)c2ccccc2C1=O (stereo not given)	8910 nM (active)			inactive	inactive	inactive	inactive		inactive		inactive			3980 nM (active)		4470 nM (active)				8910 nM (active)
C[n+]1c2cc(N)ccc2cc2ccc(N)cc21	63.1 nM (active)	708 nM (active)	1120 nM (active)	1200 nM (active)	1690 nM (active)	1070 nM (active)	891 nM (active)	316 nM (active)	1350 nM (active)	1200 nM (active)	1350 nM (active)	213 nM (active)	213 nM (active)		562 nM (active)	631 nM (active)	178 nM (active)	1580 nM (active)	398 nM (active)	891 nM (active)
O=c1ccn(C2OC(COP(=O)(O)OC3C(CO)OC(n4ccc(=O)[nH]c4=O)C3O)C(O)C2O)c(=O)[nH]1 (stereo not given)	inactive	inactive	inactive	inactive	inactive	inactive	inactive	inactive	inactive	inactive	inactive	inactive	inactive	inactive	inactive	inactive	inactive	inactive	inactive	inactive
CN[C@H](C)CCC=C(C)C	50.1 nM (active)	199 nM (active)	355 nM (active)	675 nM (active)	2130 nM (active)	601 nM (active)	355 nM (active)	224 nM (active)	536 nM (active)	953 nM (active)	601 nM (active)	151 nM (active)	135 nM (active)	44.7 nM (active)	251 nM (active)	178 nM (active)	355 nM (active)	355 nM (active)	251 nM (active)	178 nM (active)
C[C@]12CC[C@@H]3c4ccc(O)cc4CC[C@H]3[C@@H]1C[C@H](O)C2O (stereo not given in full)	inactive	inactive	inactive	inactive	inactive	inactive	inactive	inactive	inactive	inactive	inactive	inactive	inactive	inactive	inactive	inactive	inactive	inactive	inactive	inactive
CCN(CC)C(=O)Nc1ccc(OC[C@H](O)CNC(C)(C)C)c(C(C)=O)c1	inactive	inactive	inactive	inactive	inactive	inactive	inactive	inactive	inactive	inactive	inactive	inactive	inactive	inactive	inactive	inactive	inactive	inactive	inactive	inactive
CC1(Cn2ccnn2)[C@H](C(=O)O)N2C(=O)C[C@H]2S1(=O)=O (stereo not given in full)	inactive	inactive	inactive	inactive	inactive	inactive	inactive	inactive	inactive	inactive	inactive	inactive	inactive	inactive	inactive	inactive	inactive	inactive	inactive	inactive
CC[C@@]1(O)CC2CN(CCc3c([nH]c4ccccc34)[C@](C(=O)OC)(c3cc4c(cc3OC)N(C)C3[C@@](O)(C(=O)OC)C(OC(C)=O)[C@]5(CC)C=CCN6CC[C@@]43C65)C2)C1 (stereo not given in full)	2820 nM (active)	3160 nM (active)	3550 nM (active)	3790 nM (active)		3380 nM (active)	3550 nM (active)	794 nM (active)			2390 nM (active)	4260 nM (active)	2130 nM (active)	708 nM (active)	3160 nM (active)	3550 nM (active)		2820 nM (active)	3550 nM (active)	3980 nM (active)
OCC1O[C@H](O[C@H]2C(O)C(O)C(O)O[C@@H]2CO)C(O)C(O)C1O (stereo not given in full)	inactive	inactive	inactive	inactive	inactive	inactive	inactive	inactive	inactive	inactive	inactive	inactive	inactive	inactive	inactive	inactive	inactive	inactive	inactive	inactive
CCC(=O)O[C@]1(C(=O)CCl)[C@@H](C)CC2C3C[C@H](F)C4=CC(=O)C=CC4(C)[C@@]3(F)C(O)CC21C (stereo not given in full)	1580 nM (active)	8910 nM (active)	6310 nM (active)	15100 nM (active)		10700 nM (active)	7940 nM (active)	11200 nM (active)		13500 nM (active)	10700 nM (active)	4260 nM (active)	7570 nM (active)	2820 nM (active)	10000 nM (active)	8910 nM (active)	8910 nM (active)	7940 nM (active)	10000 nM (active)	8910 nM (active)
